High-throughput results as filed in PubChem.
Most compounds without a hit are left out; they make up all but 1.3% or so of the library.
Giardia killer: Giardia lamblia killing | Giardia lamblia trophozoite viability | activity change, % at 7.66 µM, hits read low | 340,000 tested, 0.15% active; in the data active = activity change below about -80%; inconclusive = between about -30% and that limit;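 also: parasites exposed to compound for two days anaerobically before the ATP read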
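Luminescence from cellular ATP indicates surviving trophozoites (100 cells/well) following 48 hrs anaerobic compound treatment at 37 deg C; signal develops 15-30 min at room temperature.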
TrxR1 inh: rat TrxR1 inhibition; Potency, µM (top dose mostly 114 µM), for inactives: at the top dose activity change, negative = inhibition, usual class: inhibitors; 390,000 tested, 1% active; O89049; recombinant rTrxR1, NADPH fluorescence consumption, selenite substrate; also: potency is read from the fitted curve at half-maximal effect; nearly all actives have a fitted effect of over 65% in size
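Rat TrxR1 (90 nM in the dispensed reagent) was pre-reduced with 400 uM NADPH for 5 min at room temperature, then incubated with compound for 15 min. After 400 uM selenite was added, NADPH fluorescence (Ex 340/Em 450 nm) was followed for 8 min.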
TrxR1 substrate: rat thioredoxin reductase 1 substrate activity; AID 588456; Potency, µM (titrated, usually from 114 µM), for the others: top-dose activity change, negative = substrate turnover; purified TrxR1 substrate turnover, NADPH consumption readout; O89049; 390,000 tested, 0.01% active; also: potency is read from the fitted curve at half-maximal effect; nearly all actives have a fitted effect of over 50% in size
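Rat TrxR1, dispensed at 90 nM, was prereduced with 400 uM NADPH (final) for 5 min at ~22 deg C, then incubated with compound 15 min before 400 uM selenite. A first-read NADPH fluorescence drop versus no-compound background flagged substrates.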
Pin1 inhibitor: human Pin1 inhibition | 390,000 tested, 0.009% active | Potency, µM (doses to about 115 µM), for inactives: at the highest dose activity, negative = inhibition, hits mostly inhibitors | AID 504891 | Pin1 FP peptide displacement, HiFluor488, 10 min | Q13526; active = well fitted inhibition curve with a large enough effect in the polarisation, with a control signal flat, not every such curve was filed as active; inconclusive = small, poorly fitted or top-dose-only effect, or effect the other way, or a change in a side signal; inactive = no such curve, though single readings can be large or run the other way; the % refers to the polarisation; also: potency is read from the fitted curve at half-maximal effect
Target sequence (Q13526 whole entry, looked up): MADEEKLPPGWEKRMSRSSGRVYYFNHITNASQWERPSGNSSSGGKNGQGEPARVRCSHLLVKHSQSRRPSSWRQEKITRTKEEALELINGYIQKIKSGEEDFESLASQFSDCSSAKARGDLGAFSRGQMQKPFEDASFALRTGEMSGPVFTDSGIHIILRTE
KAT2A inh: inhibitors of human GCN5L2 histone acetyltransferase | Q92830 | GCN5L2 HAT assay, ThioGlo1 CoA-SH fluorescence | Potency, µM (doses to about 58.9 µM), without a hit: top-dose activity change, negative = inhibition, hits mostly inhibitors | 390,000 tested, 0.21% active | AID 504327; also: potency is read from the fitted curve at half-maximal effect
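GCN5L2 (20 nM) in 50mM HEPES pH 7.5, 0.1mM EDTA, 0.01% Tween-20 preincubated 15 min with compounds at room temperature. Reaction started with H3(1-25) 75uM, acetyl-CoA 70uM, ThioGlo1 50uM; CoA-thiol fluorescence (Ex340/Em540) read at 0 and 20 min.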
GALK inh: inhibitors of human galactokinase | Potency, µM (highest dose often 57.5 µM), without a hit: top-dose activity change, negative = inhibition, hits mostly inhibitors | P51570 | Purified GALK, Kinase-Glo residual ATP luminescence | 270,000 tested, 0.007% active; also: potency is read from the fitted curve at half-maximal effect
Target sequence (P51570 whole entry, looked up): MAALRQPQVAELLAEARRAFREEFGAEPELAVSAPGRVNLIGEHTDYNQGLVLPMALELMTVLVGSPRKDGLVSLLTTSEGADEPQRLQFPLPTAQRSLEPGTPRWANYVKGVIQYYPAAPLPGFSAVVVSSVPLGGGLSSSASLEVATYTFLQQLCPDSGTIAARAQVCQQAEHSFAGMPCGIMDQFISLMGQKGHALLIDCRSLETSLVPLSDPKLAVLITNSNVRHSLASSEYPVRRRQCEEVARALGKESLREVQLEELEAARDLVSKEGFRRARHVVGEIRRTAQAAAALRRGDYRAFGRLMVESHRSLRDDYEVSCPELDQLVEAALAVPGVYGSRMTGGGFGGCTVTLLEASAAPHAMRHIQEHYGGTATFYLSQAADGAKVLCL
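GALK at 5 nM final was combined with compound, 35 uM ATP and 100 uM galactose in HEPES pH8.0 with MgCl2 and DTT. The reaction ran one hour at room temperature before luminescent ATP detection.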
* = called active by the depositor; ? = inconclusive; · = no result given; ! = not confirmed by another sample; [ ] = another dose, or the depositor's remark. Unless noted, calls follow the shape of the dose curve; as a rule, active = well fitted curve in the direction sought with a large enough effect; inconclusive = small, poorly fitted or top-dose-only effect, or another doubt; inactive = no such curve, though single readings can be large; an effect the other way counts as inactive or inconclusive. % is scaled to controls: 0 for no effect and ±100 for the full control effect.

SMILES	Giardia killer	TrxR1 inh	TrxR1 substrate	Pin1 inhibitor	KAT2A inh	GALK inh
COC(CN(C(=O)CCl)C(C(=O)NC1CCCCC1)c1ccccc1C)OC (stereo not given)	-5	40µM*	2%	-4%	-4%	4%
N#CC1(NC(=O)CN2C(=O)c3ccccc3C2=O)CCCCC1	20	24%	6%	0%	0%	·
Cc1ccccc1Nc1nc(C#N)nc(NC2CCCC2)n1	·	·	·	5%	·	·
CCC1Oc2ccc(C)cc2N(CC(=O)N(Cc2ccc(C)o2)C2CCCC2)C1=O (stereo not given)	2	25µM*	-1%	9%	-5%	-3%
COc1ccc(Cl)cc1S(=O)(=O)Nc1cccc(-c2ccc(N3CCCC3)nn2)c1	·	3%[57.1 µM]	-1%[57.1 µM]	-13%	-8%	·
CCOC(=O)C1=C(Cc2ccc(Cl)cc2)C(=O)c2ccccc2C1=O	7	10µM*	6%	-24%	-13%	0%
CSc1nnc(NC(=O)c2nc(S(=O)(=O)Cc3ccccc3F)ncc2Cl)s1	-8	40µM*	-2%	-6%	-5%	0%
O=C(O)CCN1CC2([N+](=O)[O-])C=CC(=O)C([N+](=O)[O-])(C1)C2CC(=O)c1ccccc1 (stereo not given)	-14	14µM*	-11%	?	-6%	0%
O=C(CCN1CCOCC1)c1ccc(Br)cc1	2	0.45µM*	12%[57.1 µM]	3%	4%	3%
CNC(=S)NNC(=O)c1cccn(Cc2ccc(Cl)cc2Cl)c1=O	·	·	·	·	0.56µM*	0%
COc1ccc(C2Nc3ccccc3C(=O)N2Cc2ccccc2)cc1COc1cccc(C(F)(F)F)c1 (stereo not given)	·	·	·	1%	·	·
Cc1ccc(NC(=S)c2ccncc2)c(C)c1	23	20µM*	7%	-1%	-7%	7%
COC(=O)N1C(=O)[C@](CC(C)C)(c2ccccc2)N1C(=O)OC	-5	2µM*	-6%	-3%	0%	·
COc1cccc(C2C(C#N)=C(NC(=O)NCc3ccccc3)Oc3ccc4ccccc4c32)c1 (stereo not given)	·	·	·	17%	·	·
Cc1nc2ccc(S(=O)(=O)N(C)CC(=O)Nc3cccc(C(F)(F)F)c3)cc2s1	·	2%	1%	2%	-4%	·
O=C(Nc1ccc(OC(F)F)cc1)c1nc(S(=O)(=O)Cc2ccccc2F)ncc1Cl	·	3.5µM*	1%	·	·	·
COc1cc(/C=N/NC(=O)Cc2cccs2)c([N+](=O)[O-])cc1OC	6	-7%	-4%	-9%	3%	1%
Cc1nnc(NC(=O)c2nc(S(=O)(=O)Cc3ccccc3C)ncc2Cl)s1	10	50µM*	7%	-5%	-2%	3%
CC(=O)N1CCc2cc(Br)cc(S(=O)(=O)CCC(=O)Nc3ccc(C)cc3Cl)c21	·	?	9%[2.29 µM]	7%	1%	·
O=C(CCNc1cc(Cl)cc(Cl)c1)c1cccs1	13	28µM*	3%	-3%	-4%	5%
COc1ccc(N2C(=O)CC(N3CCN(c4ccc(Cl)cc4)CC3)C2=O)cc1 (stereo not given)	-12	-2%	-2%	-14%	-23%	-1%
COc1ccc(-c2nc3ccc(NC(C)=O)cc3c(=O)n2Cc2cccc(Cl)c2)cc1COc1ccc(NC(C)=O)cc1	-4	14µM*	0%	?	·	·
CCOc1ccc2[nH]c(=O)c(C(c3nnnn3Cc3ccco3)N3CCN(C)CC3)cc2c1 (stereo not given)	-5	4%[57.1 µM]	22%[57.1 µM]	-10%	0%	1µM*
COC(=O)c1sc2cccc(F)c2c1S(=O)(=O)N1CCN(c2ccccc2OC)CC1	·	11%[57.1 µM]	1%[57.1 µM]	11%	23%	·
CCCCCCCCCC[n+]1cc(Br)cc(Br)c1	·	-8%	-3%	·	·	·
SMILES	Giardia killer	TrxR1 inh	TrxR1 substrate	Pin1 inhibitor	KAT2A inh	GALK inh
CCNc1cccc(S(=O)(=O)N2CCN(S(=O)(=O)c3ccc4c(c3)OCCO4)CC2)c1	·	·	·	-2%	·	·
CCOc1cccc(C2C(C#N)=C(N)Oc3cc(C)[nH]c(=O)c32)c1OCC (stereo not given)	-16	27%	0%	2%	4%	5%
O=C1CC(c2ccco2)Sc2nc3ccccc3n21 (stereo not given)	-7	13µM*	3%	?	-9%	0%
Nc1nc(-c2ccc3c(c2)CCCC3)c(CC(=O)O)s1	-15	-4%	2%	34%	-6%	3%
O=C(/C=C\c1ccco1)Nc1cc([N+](=O)[O-])ccc1F	-29	?	-7%	5%	-1%	0%
CCc1ccc(S(=O)(=O)c2cnc(SCC(=O)Nc3ccc(OC)cc3OC)[nH]c2=O)cc1	·	13%	2%	-8%	-3%	·
CCOc1ccc(OCCOC(=O)CN2C(=O)NC3(CCCC3)C2=O)cc1	-16	0%	-8%	0%	-4%	·
CCOC(=O)C1(C)Oc2ccccc2C(c2ccc(OC)cc2)=C1C(=O)OC (stereo not given)	-2	6%	-4%	4%	-11%	·
CCN1CCOC(=O)C1CC(=O)Nc1cc(Cl)ccc1C (stereo not given)	·	11µM*	4%	1%	-10%	·
COc1ccc(CCNC(=O)CCc2c(C)c3cc4c(C)coc4cc3oc2=O)cc1	·	25%	6%	44%	-14%	·
CC(=O)Oc1ccc2c(C)cc(=O)oc2c1	18	2%[57.1 µM]	21%[57.1 µM]	-5%	2%	0%
COc1ccc(C2C=C(c3ccccc3)Nc3nc(NC(=O)c4ccc(C)cc4)nn32)cc1 (stereo not given)	·	19%	5%	-1%	-6%	·
Cc1ccc(/C=C2\CCC3=C2OC(N)=C(C#N)C3c2ccc(C)cc2)cc1 (stereo not given)	6	50µM*	-9%	?	5%	3%
CCN(Cc1cccc(S(=O)(=O)O)c1)c1ccc(C(=C2C=CC(=[N+](CC)Cc3cccc(S(=O)(=O)O)c3)C=C2)c2ccccc2S(=O)(=O)[O-])cc1	·	-4%	-8%	·	·	·
O=C(Nc1ccc(N2CCCCC2)cc1)c1ccccn1	-102*	-25%	?	-4%	-7%	24%
N#Cc1cccc(N=c2ssnc2Cl)c1	13	2%[57.1 µM]	-3%[57.1 µM]	-2%	6.3µM*	0%
CC[C@H](C)[C@H](NC(=O)CNC(=O)COc1cc2c(c3oc(=O)cc(C)c13)CCC(C)(C)O2)C(=O)O	?	?	552%	-5%	22µM*	0%
CCOc1ccc(C(=O)NCCn2cc(SCC(=O)Nc3ccc4c(c3)OCCO4)c3ccccc32)cc1	·	16%	-6%	71%	-6%	·
CN(C)/[N+]([O-])=N/Oc1cc(F)c([N+](=O)[O-])cc1[N+](=O)[O-]	·	20µM*	-10%	·	·	·
O=C(CCS(=O)(=O)c1ccccc1)N(CCCN1CCOCC1)c1nc2ccccc2s1	-6	14µM*	-1%	1%	-1%	·
CC(=O)N/C(=C/c1ccccc1)c1sc2ccccc2[n+]1CCCCI	·	45µM*	-5%	·	·	·
Cc1ccc(NCc2ccc(O)c3ncccc23)cc1	5	0.5µM*	3%	0%	-15%	0%
COc1coc(C(O)CN)cc1=O (stereo not given)	9	35%	8%	-11%	-8%	2%
CC(C)c1nc(CN(C)C(=O)N[C@H](C(=O)N[C@@H](Cc2ccccc2)C[C@H](O)[C@H](Cc2ccccc2)NC(=O)OCc2cncs2)C(C)C)cs1	·	·	·	·	28µM*!	-1%
